# Test results: article PMC7862700, “An all-to-all approach to the identification of sequence-specific readers for epigenetic DNA modifications on cytosine”
# Experiments:
# Assay in all cases: DAPPL (digital affinity profiling via proximity ligation, sequencing); 10 mM Tris-HCl pH 7.5, 50 mM NaCl, 1 mM DTT, 4% glycerol, room temperature, 30 min; GST-TFs on glutathione beads, 16-mer random dsDNA library, 0.1% formaldehyde crosslink after washing; high values mean tight binding
# [1] = target: T1, FLI1 (Homo sapiens, UniProt Q01543 1-452); conditions: protein: recombinant; tags: N-terminal GST; dsDNA, one strand shown
# T1 sequence: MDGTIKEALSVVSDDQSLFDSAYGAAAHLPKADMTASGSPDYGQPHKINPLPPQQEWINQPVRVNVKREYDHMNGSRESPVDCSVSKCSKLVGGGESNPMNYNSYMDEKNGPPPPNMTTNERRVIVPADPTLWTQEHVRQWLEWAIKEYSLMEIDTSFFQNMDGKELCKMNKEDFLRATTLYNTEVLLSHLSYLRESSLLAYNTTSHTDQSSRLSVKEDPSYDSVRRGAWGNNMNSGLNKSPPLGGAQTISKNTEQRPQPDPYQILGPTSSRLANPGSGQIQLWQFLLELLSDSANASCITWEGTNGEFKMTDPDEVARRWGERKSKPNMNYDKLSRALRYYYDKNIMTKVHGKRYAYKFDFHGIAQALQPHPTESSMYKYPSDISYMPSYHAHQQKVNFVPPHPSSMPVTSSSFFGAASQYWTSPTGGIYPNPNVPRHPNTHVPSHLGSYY
# How it was run: (§1)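 The binding signal reported is, for every hexamer, its read frequency for a factor over its read frequency for the tag-only sample. Reads came from pools of yeast-expressed, GST-fused human transcription factors on glutathione beads, barcoded with DNA and mixed with that sample, which were incubated with 200 nmole of a random double-stranded 16-mer DNA library in Tris/NaCl/DTT/glycerol buffer at room temperature for 30 min. After washing, the pools were crosslinked with 0.1% formaldehyde, proximity-ligated with BsaI/T4 ligase for 1 h at 37 °C, PCR-amplified and sequenced on an Illumina NextSeq500.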
# [2] = target: T2, ELK1 (Homo sapiens, UniProt P19419 1-428); conditions: protein: recombinant; tags: N-terminal GST; dsDNA, one strand shown
# T2 sequence: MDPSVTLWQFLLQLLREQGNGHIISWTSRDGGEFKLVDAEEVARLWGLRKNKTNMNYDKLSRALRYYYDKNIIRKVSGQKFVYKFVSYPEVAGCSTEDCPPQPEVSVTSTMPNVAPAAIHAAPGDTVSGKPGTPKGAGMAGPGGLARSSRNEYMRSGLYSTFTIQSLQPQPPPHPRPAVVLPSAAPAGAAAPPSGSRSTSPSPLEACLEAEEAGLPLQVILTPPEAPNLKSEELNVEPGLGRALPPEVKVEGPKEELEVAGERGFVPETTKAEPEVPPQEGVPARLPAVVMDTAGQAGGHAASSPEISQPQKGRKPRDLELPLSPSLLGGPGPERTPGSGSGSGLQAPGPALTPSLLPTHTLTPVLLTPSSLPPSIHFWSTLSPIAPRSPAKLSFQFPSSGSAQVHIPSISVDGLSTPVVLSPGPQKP
# How it was run: as §1
# [3] = target: T3, GABPA (Homo sapiens, UniProt Q06546 1-454); conditions: protein: recombinant; tags: N-terminal GST; dsDNA, one strand shown
# T3 sequence: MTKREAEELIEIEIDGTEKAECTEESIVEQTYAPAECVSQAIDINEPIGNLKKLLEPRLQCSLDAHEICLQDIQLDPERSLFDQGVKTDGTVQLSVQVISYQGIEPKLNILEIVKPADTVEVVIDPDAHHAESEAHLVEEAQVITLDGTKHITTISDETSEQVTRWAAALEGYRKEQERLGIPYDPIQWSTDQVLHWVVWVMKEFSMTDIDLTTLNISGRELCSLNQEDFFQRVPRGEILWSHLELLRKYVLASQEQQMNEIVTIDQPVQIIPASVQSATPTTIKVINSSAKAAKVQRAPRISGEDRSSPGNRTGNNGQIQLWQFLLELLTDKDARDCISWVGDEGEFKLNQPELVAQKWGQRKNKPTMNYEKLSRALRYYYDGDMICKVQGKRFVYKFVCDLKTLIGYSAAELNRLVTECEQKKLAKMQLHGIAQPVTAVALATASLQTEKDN
# How it was run: as §1
# [4] = target: T4, ERG (Homo sapiens, UniProt P11308 1-479); conditions: protein: recombinant; tags: N-terminal GST; dsDNA, one strand shown
# T4 sequence: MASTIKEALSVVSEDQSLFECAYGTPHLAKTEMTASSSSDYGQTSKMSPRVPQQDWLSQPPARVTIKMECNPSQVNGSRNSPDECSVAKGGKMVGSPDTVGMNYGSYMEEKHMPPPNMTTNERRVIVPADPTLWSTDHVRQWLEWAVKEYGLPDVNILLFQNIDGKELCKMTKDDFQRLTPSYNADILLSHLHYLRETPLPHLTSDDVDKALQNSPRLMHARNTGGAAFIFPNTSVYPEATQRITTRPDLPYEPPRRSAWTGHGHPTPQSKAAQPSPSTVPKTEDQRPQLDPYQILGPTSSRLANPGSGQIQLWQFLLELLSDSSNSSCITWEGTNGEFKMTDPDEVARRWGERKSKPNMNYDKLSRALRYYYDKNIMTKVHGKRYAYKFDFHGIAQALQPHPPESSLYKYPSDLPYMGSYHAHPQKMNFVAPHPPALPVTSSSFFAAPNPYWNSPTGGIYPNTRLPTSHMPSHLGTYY
# How it was run: as §1
# [5] = target: ELF1 (Homo sapiens, UniProt P32519 1-619); conditions: protein: recombinant; tags: N-terminal GST; dsDNA, one strand shown
# Sequence of ELF1 (P32519 whole entry): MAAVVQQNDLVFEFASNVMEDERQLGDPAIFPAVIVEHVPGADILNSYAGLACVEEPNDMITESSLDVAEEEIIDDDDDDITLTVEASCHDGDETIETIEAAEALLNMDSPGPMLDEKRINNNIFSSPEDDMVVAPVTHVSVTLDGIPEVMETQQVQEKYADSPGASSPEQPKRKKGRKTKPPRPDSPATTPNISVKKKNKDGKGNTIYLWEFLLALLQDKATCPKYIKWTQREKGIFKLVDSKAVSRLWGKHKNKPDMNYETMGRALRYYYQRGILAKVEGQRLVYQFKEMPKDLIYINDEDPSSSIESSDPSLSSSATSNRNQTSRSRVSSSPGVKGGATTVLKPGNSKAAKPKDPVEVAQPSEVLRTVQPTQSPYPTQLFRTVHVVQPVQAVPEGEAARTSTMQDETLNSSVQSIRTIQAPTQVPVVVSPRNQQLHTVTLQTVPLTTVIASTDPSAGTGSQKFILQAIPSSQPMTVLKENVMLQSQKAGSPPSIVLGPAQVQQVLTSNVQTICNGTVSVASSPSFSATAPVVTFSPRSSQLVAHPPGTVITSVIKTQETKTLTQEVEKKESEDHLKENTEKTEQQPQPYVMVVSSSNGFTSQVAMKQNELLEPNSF
# How it was run: as §1
# [6] = target: T5, EHF (Homo sapiens, UniProt Q9NZC4 1-300); conditions: protein: recombinant; tags: N-terminal GST; dsDNA, one strand shown
# T5 sequence: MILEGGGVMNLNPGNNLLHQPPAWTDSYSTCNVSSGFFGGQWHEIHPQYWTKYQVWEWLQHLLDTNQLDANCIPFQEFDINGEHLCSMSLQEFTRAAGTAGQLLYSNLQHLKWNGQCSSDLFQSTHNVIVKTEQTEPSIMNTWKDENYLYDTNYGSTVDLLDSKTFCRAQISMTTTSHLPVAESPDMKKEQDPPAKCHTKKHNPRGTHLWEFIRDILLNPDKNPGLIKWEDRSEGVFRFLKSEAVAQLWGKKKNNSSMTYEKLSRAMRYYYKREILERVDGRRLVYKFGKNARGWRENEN
# How it was run: as §1
# [7] = target: SPI1 (Homo sapiens, UniProt P17947 1-270); conditions: protein: recombinant; tags: N-terminal GST; dsDNA, one strand shown
# How it was run: as §1
# [8] = target: SPIB (Homo sapiens, UniProt Q01892 1-262); conditions: protein: recombinant; tags: N-terminal GST; dsDNA, one strand shown
# Sequence of SPIB (Q01892 whole entry): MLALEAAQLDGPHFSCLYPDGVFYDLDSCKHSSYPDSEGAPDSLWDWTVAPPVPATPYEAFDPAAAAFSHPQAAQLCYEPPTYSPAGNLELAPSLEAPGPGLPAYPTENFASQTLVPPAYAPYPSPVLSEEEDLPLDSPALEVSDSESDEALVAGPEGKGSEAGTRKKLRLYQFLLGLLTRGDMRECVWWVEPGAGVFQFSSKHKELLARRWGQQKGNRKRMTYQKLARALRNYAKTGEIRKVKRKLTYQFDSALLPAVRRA
# How it was run: as §1
# [9] = target: T6, ELK3 (Homo sapiens, UniProt P41970 1-407); conditions: protein: recombinant; tags: N-terminal GST; dsDNA, one strand shown
# T6 sequence: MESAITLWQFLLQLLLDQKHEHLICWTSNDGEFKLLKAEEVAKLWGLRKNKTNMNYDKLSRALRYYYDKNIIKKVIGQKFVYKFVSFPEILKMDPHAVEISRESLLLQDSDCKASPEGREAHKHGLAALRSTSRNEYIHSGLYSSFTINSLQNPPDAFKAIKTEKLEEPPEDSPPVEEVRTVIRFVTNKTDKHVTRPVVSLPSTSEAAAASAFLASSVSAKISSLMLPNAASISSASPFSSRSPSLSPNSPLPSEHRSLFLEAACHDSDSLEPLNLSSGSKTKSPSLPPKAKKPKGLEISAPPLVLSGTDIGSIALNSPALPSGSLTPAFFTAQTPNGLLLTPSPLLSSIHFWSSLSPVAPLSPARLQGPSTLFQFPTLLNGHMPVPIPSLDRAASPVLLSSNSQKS
# How it was run: as §1
# [10] = target: T7, FEV (Homo sapiens, UniProt Q99581 1-238); conditions: protein: recombinant; tags: N-terminal GST; dsDNA, one strand shown
# T7 sequence: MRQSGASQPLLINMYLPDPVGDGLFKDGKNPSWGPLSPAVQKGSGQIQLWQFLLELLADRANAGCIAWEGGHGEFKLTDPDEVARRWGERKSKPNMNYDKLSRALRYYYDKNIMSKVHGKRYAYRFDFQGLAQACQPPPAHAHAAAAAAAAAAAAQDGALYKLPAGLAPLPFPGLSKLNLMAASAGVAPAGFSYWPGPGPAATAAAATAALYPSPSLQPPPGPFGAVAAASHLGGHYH
# How it was run: as §1
# [11] = target: ETV5 (Homo sapiens, UniProt P41161 1-510); conditions: protein: recombinant; tags: N-terminal GST; dsDNA, one strand shown
# Sequence of ETV5 (P41161 whole entry): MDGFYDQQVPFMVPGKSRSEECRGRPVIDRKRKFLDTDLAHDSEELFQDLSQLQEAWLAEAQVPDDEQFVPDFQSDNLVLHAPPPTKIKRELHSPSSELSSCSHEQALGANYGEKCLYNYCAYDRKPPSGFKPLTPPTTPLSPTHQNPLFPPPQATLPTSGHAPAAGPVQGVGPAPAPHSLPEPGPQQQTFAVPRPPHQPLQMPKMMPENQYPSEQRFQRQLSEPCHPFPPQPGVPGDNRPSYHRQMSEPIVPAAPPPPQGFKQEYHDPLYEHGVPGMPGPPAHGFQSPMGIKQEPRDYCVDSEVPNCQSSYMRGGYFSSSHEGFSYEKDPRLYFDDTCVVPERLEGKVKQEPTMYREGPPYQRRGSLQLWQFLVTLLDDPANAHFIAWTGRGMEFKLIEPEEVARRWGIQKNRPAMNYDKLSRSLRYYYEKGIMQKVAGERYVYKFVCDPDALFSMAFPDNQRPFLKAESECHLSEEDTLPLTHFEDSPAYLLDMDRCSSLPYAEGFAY
# How it was run: as §1
# [12] = target: HSF1 (Homo sapiens, UniProt Q00613 1-529); conditions: protein: recombinant; tags: N-terminal GST; chain copies: 3; dsDNA, one strand shown
# Sequence of HSF1 (Q00613 whole entry): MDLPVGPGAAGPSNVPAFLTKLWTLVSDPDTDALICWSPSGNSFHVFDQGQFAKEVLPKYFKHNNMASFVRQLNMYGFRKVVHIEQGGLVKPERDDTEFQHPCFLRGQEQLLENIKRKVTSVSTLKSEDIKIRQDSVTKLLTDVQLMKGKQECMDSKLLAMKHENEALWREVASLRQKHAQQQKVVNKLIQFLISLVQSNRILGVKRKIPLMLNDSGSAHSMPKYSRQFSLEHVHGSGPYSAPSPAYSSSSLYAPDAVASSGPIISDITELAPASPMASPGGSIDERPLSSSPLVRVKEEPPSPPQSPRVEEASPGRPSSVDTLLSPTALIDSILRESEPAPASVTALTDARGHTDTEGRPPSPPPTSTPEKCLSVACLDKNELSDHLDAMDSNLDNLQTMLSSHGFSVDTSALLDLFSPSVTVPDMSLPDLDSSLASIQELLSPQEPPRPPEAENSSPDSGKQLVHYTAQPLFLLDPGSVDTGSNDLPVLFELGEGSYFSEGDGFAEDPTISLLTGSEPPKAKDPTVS
# How it was run: as §1
# [13] = target: ELF4 (Homo sapiens, UniProt Q99607 1-663); conditions: protein: recombinant; tags: N-terminal GST; dsDNA, one strand shown
# Sequence of ELF4 (Q99607 whole entry): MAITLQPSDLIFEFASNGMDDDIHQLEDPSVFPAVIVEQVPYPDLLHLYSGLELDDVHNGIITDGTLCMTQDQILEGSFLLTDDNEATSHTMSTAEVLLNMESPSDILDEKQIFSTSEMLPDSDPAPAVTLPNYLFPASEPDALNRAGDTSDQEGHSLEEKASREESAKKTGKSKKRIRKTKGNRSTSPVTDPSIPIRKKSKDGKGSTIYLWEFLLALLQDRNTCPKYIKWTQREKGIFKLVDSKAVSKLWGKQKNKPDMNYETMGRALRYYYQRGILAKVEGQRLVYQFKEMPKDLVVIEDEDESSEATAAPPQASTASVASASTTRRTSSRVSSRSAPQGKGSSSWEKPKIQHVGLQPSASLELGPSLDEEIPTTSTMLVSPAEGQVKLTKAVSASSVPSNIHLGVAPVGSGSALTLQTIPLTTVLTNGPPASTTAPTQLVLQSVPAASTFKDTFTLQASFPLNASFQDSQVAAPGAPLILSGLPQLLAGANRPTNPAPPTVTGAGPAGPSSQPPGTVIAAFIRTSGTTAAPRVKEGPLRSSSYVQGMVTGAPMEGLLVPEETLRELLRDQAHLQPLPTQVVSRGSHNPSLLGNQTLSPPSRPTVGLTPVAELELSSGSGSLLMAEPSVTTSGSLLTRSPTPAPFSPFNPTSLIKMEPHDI
# How it was run: as §1
# [14] = target: T8, ELK4 (Homo sapiens, UniProt P28324-2 1-405); conditions: protein: recombinant; tags: N-terminal GST; dsDNA, one strand shown
# T8 sequence: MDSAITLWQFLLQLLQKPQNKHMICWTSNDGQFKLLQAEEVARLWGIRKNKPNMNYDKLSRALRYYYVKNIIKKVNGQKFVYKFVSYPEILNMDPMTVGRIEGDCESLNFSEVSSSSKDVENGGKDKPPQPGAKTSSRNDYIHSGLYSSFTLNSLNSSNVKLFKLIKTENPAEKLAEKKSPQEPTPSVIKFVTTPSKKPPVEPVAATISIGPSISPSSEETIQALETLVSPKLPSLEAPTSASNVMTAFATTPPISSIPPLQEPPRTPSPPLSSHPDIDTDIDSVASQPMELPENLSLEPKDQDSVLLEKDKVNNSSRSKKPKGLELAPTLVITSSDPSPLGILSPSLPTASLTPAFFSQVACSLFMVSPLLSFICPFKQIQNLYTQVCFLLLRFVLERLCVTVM
# How it was run: as §1
# [15] = target: T9, ETV2 (Homo sapiens, UniProt O00321 1-342); conditions: protein: recombinant; tags: N-terminal GST; dsDNA, one strand shown
# T9 sequence: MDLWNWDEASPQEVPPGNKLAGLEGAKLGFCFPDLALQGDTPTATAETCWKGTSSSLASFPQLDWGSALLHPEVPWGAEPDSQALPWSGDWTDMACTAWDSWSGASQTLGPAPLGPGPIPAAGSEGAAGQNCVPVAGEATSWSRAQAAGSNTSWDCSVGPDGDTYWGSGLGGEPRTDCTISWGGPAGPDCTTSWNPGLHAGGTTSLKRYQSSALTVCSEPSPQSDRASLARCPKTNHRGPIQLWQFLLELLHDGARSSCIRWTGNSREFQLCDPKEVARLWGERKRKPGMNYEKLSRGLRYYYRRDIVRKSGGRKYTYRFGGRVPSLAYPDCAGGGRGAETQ
# How it was run: as §1
# [16] = target: T10, ELF3 (Homo sapiens, UniProt P78545 1-371); conditions: protein: recombinant; tags: N-terminal GST; dsDNA, one strand shown
# T10 sequence: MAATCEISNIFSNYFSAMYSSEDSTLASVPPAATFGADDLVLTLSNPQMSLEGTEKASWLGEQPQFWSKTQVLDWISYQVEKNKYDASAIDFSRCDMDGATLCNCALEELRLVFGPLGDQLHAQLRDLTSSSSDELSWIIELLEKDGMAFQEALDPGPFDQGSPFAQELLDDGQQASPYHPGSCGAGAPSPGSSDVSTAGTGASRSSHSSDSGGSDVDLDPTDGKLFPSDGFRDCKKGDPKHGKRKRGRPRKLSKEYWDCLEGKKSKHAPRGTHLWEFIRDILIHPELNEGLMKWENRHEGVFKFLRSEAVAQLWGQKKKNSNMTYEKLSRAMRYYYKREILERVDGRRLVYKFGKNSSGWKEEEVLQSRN
# How it was run: as §1
# [17] = target: CRX (Homo sapiens, UniProt O43186 1-299); conditions: protein: recombinant; tags: N-terminal GST; dsDNA, one strand shown
# Sequence of CRX (O43186 whole entry): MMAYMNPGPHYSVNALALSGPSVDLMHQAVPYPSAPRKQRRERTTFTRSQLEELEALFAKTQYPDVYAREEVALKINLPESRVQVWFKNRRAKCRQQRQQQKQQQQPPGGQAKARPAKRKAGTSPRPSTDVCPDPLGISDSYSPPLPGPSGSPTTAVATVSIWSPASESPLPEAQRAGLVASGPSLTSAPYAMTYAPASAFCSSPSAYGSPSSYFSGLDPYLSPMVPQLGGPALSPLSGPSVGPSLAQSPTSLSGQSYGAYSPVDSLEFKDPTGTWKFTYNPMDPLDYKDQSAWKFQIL
# How it was run: as §1
# [18] = target: ETV1 (Homo sapiens, UniProt P50549 1-477); conditions: protein: recombinant; tags: N-terminal GST; dsDNA, one strand shown
# Sequence of ETV1 (P50549 whole entry): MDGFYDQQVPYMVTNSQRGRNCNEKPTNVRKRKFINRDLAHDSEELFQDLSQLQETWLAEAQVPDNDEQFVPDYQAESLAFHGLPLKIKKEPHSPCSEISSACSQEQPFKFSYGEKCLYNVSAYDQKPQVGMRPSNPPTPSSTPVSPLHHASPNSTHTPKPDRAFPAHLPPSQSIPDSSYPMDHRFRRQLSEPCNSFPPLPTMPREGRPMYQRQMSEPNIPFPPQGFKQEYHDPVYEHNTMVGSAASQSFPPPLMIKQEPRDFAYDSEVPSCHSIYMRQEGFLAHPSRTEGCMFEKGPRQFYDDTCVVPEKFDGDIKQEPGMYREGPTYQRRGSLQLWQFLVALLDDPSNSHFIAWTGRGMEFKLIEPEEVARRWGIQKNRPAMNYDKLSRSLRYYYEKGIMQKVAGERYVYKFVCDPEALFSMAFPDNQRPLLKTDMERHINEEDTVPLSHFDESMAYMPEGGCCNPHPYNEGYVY
# How it was run: as §1
sequence,measurement,setting,value
TACAAA,binding signal,[1],"1.14 fold enrichment (6-mer frequency, TF over GST control)"
same,binding signal,[2],"1.14 fold enrichment (6-mer frequency, TF over GST control)"
same,binding signal,[3],"1.1 fold enrichment (6-mer frequency, TF over GST control)"
same,binding signal,[4],"1.08 fold enrichment (6-mer frequency, TF over GST control)"
same,binding signal,[5],"1.14 fold enrichment (6-mer frequency, TF over GST control)"
same,binding signal,[6],"1.2 fold enrichment (6-mer frequency, TF over GST control)"
same,binding signal,[7],"1.07 fold enrichment (6-mer frequency, TF over GST control)"
same,binding signal,[8],"1.06 fold enrichment (6-mer frequency, TF over GST control)"
same,binding signal,[9],"1.06 fold enrichment (6-mer frequency, TF over GST control)"
same,binding signal,[10],"1.11 fold enrichment (6-mer frequency, TF over GST control)"
same,binding signal,[11],"1.15 fold enrichment (6-mer frequency, TF over GST control)"
same,binding signal,[12],"1.12 fold enrichment (6-mer frequency, TF over GST control)"
same,binding signal,[13],"1.13 fold enrichment (6-mer frequency, TF over GST control)"
same,binding signal,[14],"1.09 fold enrichment (6-mer frequency, TF over GST control)"
same,binding signal,[15],"1.17 fold enrichment (6-mer frequency, TF over GST control)"
same,binding signal,[16],"1.06 fold enrichment (6-mer frequency, TF over GST control)"
same,binding signal,[17],"1.22 fold enrichment (6-mer frequency, TF over GST control)"
same,binding signal,[18],"1.14 fold enrichment (6-mer frequency, TF over GST control)"
